Source: PubChem (National Center for Advancing Translational Sciences (NCATS))
Hits are enriched below; roughly 8% of the tested compounds scored in any of these assays.
HCMV antiviral: qHTS Assay for inhibitors of the human cytomegalovirus (HCMV); HFF cells, HCMV-luciferase reporter, 72 h; hits give low values; activity change, negative = inhibition, % at 57.5 µM; actives 4.5% (n = 410,000); AID 1259415, 2018; in the data active = activity change below about -60%; inconclusive = no clear call, values can overlap the other calls; inactive = above about -39%
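Two compound doses tested in HFFs infected with HCMV-luciferase, MOI 1 PFU/cell, 72 h at 37C. Lysate luminescence read with OneGlo; data normalized against buffer-only and 10uM Salinomycin inhibitor controls.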
MARV entry inh: qHTS for inhibitors of binding or entry into cells for Marburg Virus. Marburg virus pseudotyped entry inhibition, cell reporter. actives 1.8% (n = 300,000). AID 540276, 2011. Potency, µM (titrated, usually from 37.8 µM), hits mostly inhibitors; calls by dose curve; tested in HEK293 cells
FMDV inh: High Throughput Screening for Foot and Mouth Disease Virus Antivirals; FMDV antiviral cell-based qHTS; actives 1.2% (n = 410,000); Potency, µM (top dose mostly 57.9 µM), hits mostly inhibitors; AID 1159524, 2015; calls by dose curve; tested in HEK293T cells; note: read-out not given here; nearly all actives have a fitted effect of over 45% in size
Lassa entry inh: qHTS for Inhibitors of binding or entry into cells for Lassa Virus; Lassa virus pseudotype entry inhibition, cell reporter; Potency, µM (doses to about 37.9 µM), actives largely listed as inhibitors; actives 1.2% (n = 300,000); calls by dose curve; tested in HEK293 cells; note: nearly all actives have a fitted effect of over 50% in size
HCV inhibitor: qHTS Assay for Inhibitors of Hepatitis C Virus (HCV). Potency, µM (highest dose often 41.8 µM), most hits filed as inhibitors. Huh7.5.1 HCVcc-Cre infection, luciferase reporter, 44 h. actives 3.4% (n = 340,000); active = well fitted inhibition curve with a large enough effect; inconclusive = small, poorly fitted or top-dose-only effect, or another doubt; inactive = no such curve, though single readings can be large or run the other way
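Whole-lifecycle infectious HCVcc-Cre system; cells 1,000/well, compound then virus (~0.5 moi) added 4 h after plating, 44 h culture. Luciferase read 15 sec following 15 min substrate incubation, room temp.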
SARS PLP yeast: qHTS of Yeast-based Assay for SARS-CoV PLP | S. cerevisiae expressing SARS-CoV PLpro, growth rescue | Potency, µM (titrated, usually from 32.9 µM), most hits filed as activators | actives 0.19% (n = 330,000); calls by dose curve; note: nearly all actives have a fitted effect of over 55% in size
Hits are given with their value; i = inactive; ? = inconclusive; nt = not tested or not shown; [ ] = dose if it differs, or a comment.

SMILES	HCMV antiviral	MARV entry inh	FMDV inh	Lassa entry inh	HCV inhibitor	SARS PLP yeast
Cc1ccc(OCCCCNC(C)c2ccccc2)c(C)c1 (stereo unspecified)	i	11µM	i	?	10µM	i
Nc1ccc(N2CCN(c3ccc(F)cc3)CC2)cc1	-60	i	i	?	i	i
Cc1ccc(COc2ccccc2-c2cc(C(=O)N/N=C/c3cccnc3)[nH]n2)cc1	i	?	?	8.9µM	?	i
Cc1cc(C)nc(SCc2nnc(SCC(=O)Nc3nccs3)n2C)n1	i	?	i	i	i	i
OCC1(CCOc2ccccc2)CCN(Cc2ccccc2OC(F)F)CC1	i	?	i	i	i	?
CC1(CO)COC2(OC1)C(=O)Nc1ccccc12 (stereo unspecified)	-76	i	i	i	i	i
CC=C1OC(n2cnc3c(N)ncnc32)C(O)C1O (stereo unspecified)	i	nt	i	nt	nt	nt
CCN(CC)S(=O)(=O)c1ccc(C)c(NC(=O)CNc2cccc(S(=O)(=O)N3CCCC3)c2)c1	?	i	?	i	10µM	i
COc1ccc(C(c2nnnn2Cc2ccccc2)N2CCN(c3ccccc3)CC2)cc1 (stereo unspecified)	i	?	i	?	?	i
Cc1sc(NC(=O)C2CSC3(C)CCC(=O)N23)nc1-c1ccc(F)cc1 (stereo unspecified)	i	?	i	?	14µM	i
COc1ccc(CCNC(=O)C(=O)NCCC2CCCCN2S(=O)(=O)c2cccs2)cc1 (stereo unspecified)	i	i	31.6µM	?	?	i
Cc1ccccc1OCCOCCN1CCCCCC1	?	10µM	i	i	i	i
COc1ccc(CNC(=O)c2cnn(-c3nccc(-c4ccco4)n3)c2C)cc1OC	nt	nt	i	nt	nt	nt
O=C(C[C@@H]1C=C[C@@H](NC(=O)C2CC2)[C@@H](CO)O1)NCc1ccccc1Cl	-62	nt	i	nt	nt	nt
CNS(=O)(=O)c1cccc(C(=O)OCC(=O)NC(C)CCc2ccccc2)c1 (stereo unspecified)	i	nt	i	nt	i	i
CCCC1(C)C(C#N)(C#N)C1(C#N)C#N	nt	16µM	nt	4.1µM	nt	nt
Cc1cccc2cc(CN(CC3CCCO3)C(=O)c3ccccc3F)c(N(C)C)nc12 (stereo unspecified)	nt	nt	i	nt	nt	nt
Cc1c(Cl)cccc1NC(=O)CCC(=O)N/N=C/c1ccc[nH]1	-100	3.2µM	i	?	1µM	i
CCn1nc(C)c(Br)c1C(=O)Sc1ccccc1Cl	i	i	22.4µM	i	i	i
COC(=O)c1c(NC(=O)CSc2ncnc3[nH]ncc23)sc2c1CCC2	-81	i	i	?	i	i
Cc1cccc(NC(=O)CSc2nc3ccccc3nc2N2CC(C)OC(C)C2)c1 (stereo unspecified)	i	nt	i	nt	11.2µM	i
Cc1ccc(C)c(N2CCN(C(=O)C(CC(C)C)NS(=O)(=O)c3ccc4nc(C)sc4c3)CC2)c1 (stereo unspecified)	i	?	i	?	nt	nt
Nc1ncnc2c1ncn2C1OC(CO)C2OC21 (stereo unspecified)	i	nt	i	nt	nt	nt
CC(C)CN1C(=O)c2ccc(NC(=O)c3cccs3)cc2C1=O	i	?	i	i	?	i
O=C(COc1ccccc1)N1CCN(c2nnc(-c3ccccc3)c3ccccc23)CC1	?	?	?	i	?	i
SMILES	HCMV antiviral	MARV entry inh	FMDV inh	Lassa entry inh	HCV inhibitor	SARS PLP yeast
COc1ccc(C(=O)Nc2nc3c(s2)Cc2cc(OC)ccc2-3)cc1	?	i	10µM	i	13µM	i
Cc1ccc(C(=O)NC(C#N)=C(Cl)Cl)cc1	-99	?	?	?	6.3µM	i
O=C(NCC1CCCCC1)c1csc([C@@H]2O[C@H](CO)[C@H](O)[C@H](O)[C@H]2O)n1	i	nt	i	nt	nt	nt
Cc1ccc(N2CCN(C(=O)C3CCC(=O)N(Cc4ccc(Cl)cc4)C3)CC2)c(C)c1 (stereo unspecified)	?	i	?	?	11.2µM	i
Cc1cccc(NC(=O)CSCC(=O)Nc2ccccc2N2CCCCC2)c1	i	11.2µM	i	?	?	nt
COc1ccc(CCNC(=O)c2ccc3[nH]c(C)c(C)c3c2)cc1OC	i	nt	i	?	nt	nt
COC(=O)CN1C(C(=O)c2ccccc2)=C(OC(=O)c2ccc(C)cc2)c2ccccc2S1(=O)=O	i	?	i	i	nt	nt
Cc1cc(C)c2c(C)nn(-c3ccccc3)c2n1	i	i	i	i	i	i
O=C(NCC(c1ccco1)S(=O)(=O)c1cccs1)c1ccc(F)c(F)c1 (stereo unspecified)	i	nt	i	i	nt	nt
CCN(CC)CCNc1ccc(CO)c2sc3ccccc3c(=O)c12	-95.8	11.2µM	?	?	?	i
COc1ccc(OCC(=O)N2CCN(c3nnc(-c4ccccc4)c4ccccc34)CC2)cc1	i	?	?	?	18µM	i
COc1ccc(C(CC(=O)N2CCCC2)c2c(OC)cc(OC)c3c(-c4ccccc4)cc(=O)oc23)cc1 (stereo unspecified)	i	nt	i	nt	?	i
O=Nc1c2cc3ccccc3[nH]c-2c2ccccc12	i	?	i	?	?	nt
Cc1ccc(C(=O)O)cc1Nc1nc2ccccc2n2nnnc12	i	i	i	i	nt	nt
O=C(Nc1ncccc1O)c1c(O)c2ccccc2[nH]c1=O	-76.7	nt	i	nt	i	i
